From PubChem BioAssay (EPA / NIEHS) come the findings set out here.

Each structure is given as a SMILES string. Results filed as inconclusive are left out. The source made the active and inactive calls. How the source made its calls: active means hit-call score of the fitted dose curve at least 0.9, where 1 is the maximum; inconclusive means response in the unintended direction; inactive means score below 0.9.

This test is described as follows: CCTE_Simmons_MITO_viability: CellTiter-Glo Viability Assessment for CCTE's HepG2 Seahorse XF Respirometric Screening Assay [post-hoc], Simmons Lab (AID 2284007).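 On AC50: cells exposed to chemical for 90 min before the ATP read; actives lower ATP signal relative to DMSO baseline meaning reduced viability.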 As to the method:
CCTE_Simmons_MITO is cell-based, respirometric assay using HepG2 cells and a Seahorse XF Analyzer to measure oxygen consumption rates over four temporal phases spanning a total of 72 minutes: pre-injection (pre-treatment), basal (following test compound injection), maximal (following FCCP uncoupler injection), and inhibited (following rotenone/antimycin A injection)CCTE_Simmons_MITO_viability is one of 4 assay components measured from the CCTE_Simmons_MITO assay. It is designed to make measurements of ATP content, a form of viability reporter, as detected with bioluminescence signals by Luciferase-coupled ATP quantitation technology. Data from the assay component CCTE_Simmons_MITO_viability was analyzed at the endpoint, CCTE_Simmons_MITO_viability, in the positive analysis fitting direction relative to DMSO as the negative control and baseline of activity. Using a type of viability reporter, measures of ATP content for loss-of-signal activity can be used to understand the viability. To generalize the intended target to other relatable targets, this assay endpoint is annotated to the cell cycle intended target family, where the subfamily is cytotoxicity.
Test chemicals were administered as a titrated series of 7 concentrations from 125 nM up to 100 uM [final] for 90 minutes prior to single endpoint detection. Three biological replicates of technical singles were run for every chemical concentration tested. Dimethylsulfoxide [DMSO] was used as the vehicle control. Dichlone [DCNQ] was used as the positive control and was administered as a titrated series of 8 concentrations from 10 nM up to 100 uM [final].
On the technique in general: In ATP-based viability assays light output follows the ATP content of the culture.
Turning to `O=C(O)C(F)(F)C(F)(F)C(F)(F)C(F)(F)C(F)(F)C(F)(F)C(F)(F)C(F)(F)F`, the compound was classed as inactive. For `C[C@]12CCC(=O)C=C1CC[C@@H]1[C@@H]2CC[C@]2(C)C(=O)CC[C@@H]12`, the call was inactive.

On to `CCSC(=O)N(CC)C1CCCCC1`, for which the call was inactive. With `O=C(O)C(F)(F)C(F)(F)C(F)(F)C(F)(F)C(F)(F)C(F)(F)C(F)(F)C(F)(F)C(F)(F)F`, the result was inactive. For `CCCCCCCCCC[N+](C)(C)CCCCCCCCCC`, the AC50 – broadly, the midpoint of the concentration-response curve, whichever way the signal moves – was 28 µM (active). Take `CC(C)(c1ccccc1)c1ccc(O)cc1`: the call was inactive.

As to `COc1ccc(O)c(C(C)(C)C)c1`, the compound was classed as inactive.

For `CCC(C)c1cc([N+](=O)[O-])cc([N+](=O)[O-])c1O` (centres undefined), the AC50 is 2.91 µM (active). In the case of `CC(c1ccc(O)cc1)(c1ccc(O)cc1)c1ccc(O)cc1`, the outcome was inactive. Regarding `Oc1c(Cl)c(Cl)c(Cl)c(Cl)c1Cl`, the AC50 is 6.35 µM (active). In the case of `CO/C=C(/C(=O)OC)c1ccccc1COc1cccc(C(F)(F)F)n1`, the call was inactive. Turning to `NS(=O)(=O)C(F)(F)C(F)(F)C(F)(F)C(F)(F)C(F)(F)C(F)(F)C(F)(F)C(F)(F)F`, the outcome was inactive. Same read-out and setting: the value for `N#Cc1ccc(N(CC(N)=O)CC(F)(F)F)cc1C(F)(F)F` was “inactive”; that for `CC(C)(O)C(=O)Nc1ccc([N+](=O)[O-])c(C(F)(F)F)c1` was “inactive”.
